According to PubChem BioAssay (NCI):
Compounds without any hit were thinned out: in the full panel of roughly 83,000, 20% have a hit.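 Step 1: grow cells in 96-well plates. Step 2: add test compound at a single concentration. Step 3: incubate 48 h. Step 4: record percent growth.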 Values without a mark were called inactive. Activity calls are given as the source filed them. How the source made its calls: active means growth percent below 10; inactive means the rest.

What was measured:
Experiment in all cases: NCI-60 one-dose screen, 48 h (100 = growth as untreated, 0 = no growth, -100 = all killed)
Conditions in all cases: 10 µM unless noted
DU-145 prostate = tested on: DU-145 prostate
K-562 leukemia = tested on: K-562 leukemia
MALME-3M melanoma = tested on: MALME-3M melanoma
MDA-MB-231 breast = tested on: MDA-MB-231 breast
RXF 393 renal = tested on: RXF 393 renal
SF-268 CNS = tested on: SF-268 CNS
SF-295 CNS = tested on: SF-295 CNS
SF-539 CNS = tested on: SF-539 CNS
UACC-257 melanoma = tested on: UACC-257 melanoma
M14 melanoma = tested on: M14 melanoma
HCT-15 colon = tested on: HCT-15 colon
HT29 colon = tested on: HT29 colon
SNB-75 CNS = tested on: SNB-75 CNS
U251 CNS = tested on: U251 CNS
PC-3 prostate = tested on: PC-3 prostate
SK-MEL-5 melanoma = tested on: SK-MEL-5 melanoma
UACC-62 melanoma = tested on: UACC-62 melanoma
LOX IMVI melanoma = tested on: LOX IMVI melanoma
SK-MEL-28 melanoma = tested on: SK-MEL-28 melanoma
SNB-19 CNS = tested on: SNB-19 CNS

| Compound | growth (DU-145 prostate) | growth (K-562 leukemia) | growth (MALME-3M melanoma) | growth (MDA-MB-231 breast) | growth (RXF 393 renal) | growth (SF-268 CNS) | growth (SF-295 CNS) | growth (SF-539 CNS) | growth (UACC-257 melanoma) | growth (M14 melanoma) | growth (HCT-15 colon) | growth (HT29 colon) | growth (SNB-75 CNS) | growth (U251 CNS) | growth (PC-3 prostate) | growth (SK-MEL-5 melanoma) | growth (UACC-62 melanoma) | growth (LOX IMVI melanoma) | growth (SK-MEL-28 melanoma) | growth (SNB-19 CNS) |
| --- | --- | --- | --- | --- | --- | --- | --- | --- | --- | --- | --- | --- | --- | --- | --- | --- | --- | --- | --- | --- |
| O=C1CC(c2ccccc2)Cc2nc3ccc(Cl)cc3cc21 (configuration not stated) | 0.185% (active) | 6.83% (active) | 34% | 19.5% | 21.8% | 45.2% | -3.44% (active) | -12% (active) | 69.1% | 8.98% (active) | 13.9% | 4.39% (active) | 29.7% | 18.8% | 27.7% | -14.3% (active) | 29.3% | 29.7% | 50.6% |  |
| O=C(Nc1ccc(Oc2ccc(F)cc2)c(Cl)c1)c1cccnn1 | 76.7% | 55.5% | 105% | 88.1% | 82.6% | 80.4% | 73.4% | 85.5% | 64.3% | 114% | 77.6% | 76.7% | 87.8% | 62.9% | 64.4% | 30.7% | 62.5% | 72.8% | 90.9% |  |
| CN(C)C(=S)Sc1ccc([N+](=O)[O-])cc1[N+](=O)[O-] | 64.7% | 8.13% (active) | -4.06% (active) | 44.3% | -61.1% (active) | 52.8% | 90.3% | 52.1% | 41.4% | 8.95% (active) | 5.29% (active) | -16.6% (active) | 57.4% | 6.55% (active) | 28.1% | 17.2% | 33.5% | -4.79% (active) | 75.1% |  |
| COc1ccc2c(c1)c(-c1noc(-c3cn(C)c4ncc(F)cc34)n1)cn2C | 82.4% | 84.7% | 77.5% | 62.2% | 73.7% | 79.7% | 62.6% | 84.6% | 94.4% | 91.9% | 84.7% | 78.2% | 94.9% |  | 91.7% | 74.8% | 83.9% | 52.4% | 91.3% |  |
| CN(C)CCCNc1nc(-c2cccc(C(Cl)(Cl)Cl)c2)nc(C(Cl)(Cl)Cl)n1 | 112% | 88.2% | 88.9% | 95.8% | 109% | 106% | 94.1% | 110% | 119% | 102% | 108% | 94.9% | 83.1% | 105% | 98.4% | 103% | 99.6% | 87.7% | 103% |  |
| Cc1ccc(S(=O)(=O)Nc2ccccc2)cc1N | 108% | 78.3% | 133% | 83.9% | 94.5% | 94.8% | 119% | 106% | 92.3% | 96.2% | 99.1% | 107% | 95% | 101% | 89.5% | 88.5% | 90.8% | 91.3% | 100% |  |
| CCOC(=O)c1sc2nc(-c3cc(OC)c(OC)c(OC)c3)nc(N3CCOCC3)c2c1C | 48.3% | 24.2% | 9.78% (active) | 44.9% | 32.3% | 40.1% | 40.3% | 50.4% | 51.7% | 38.4% | 29.1% | 40.6% | 56.2% | 36.2% | 14.2% | 2.9% (active) | 15.7% | 45.1% | 42.2% |  |
| C=C(C)[C@@H]1CC[C@]2(C(=O)NCCNCCNCCN)CC[C@]3(C)[C@H](CC[C@@H]4[C@@]5(C)CCC(=O)C(C)(C)[C@@H]5CC[C@]43C)[C@@H]12 | -56.7% [100 µM] (active) | -17% [100 µM] (active) | -72.8% [100 µM] (active) | -92.4% [100 µM] (active) | -71.9% [100 µM] (active) | -38.7% [100 µM] (active) | -54.5% [100 µM] (active) | -92.7% [100 µM] (active) | -10.7% [100 µM] (active) | -62.8% [100 µM] (active) | -36.6% [100 µM] (active) | -77.4% [100 µM] (active) | -41.5% [100 µM] (active) | -81.8% [100 µM] (active) | -24.6% [100 µM] (active) | -86.2% [100 µM] (active) | -77.9% [100 µM] (active) | -68.2% [100 µM] (active) | -73.9% [100 µM] (active) |  |
| C#CCNC(=O)CC[C@]1(C)[C@H]2CC[C@@H]3[C@@H]([C@@](C)(O)CCC=C(C)C)CC[C@@]3(C)[C@]2(C)CC[C@H]1C(=C)C | 52.7% [100 µM] | 5.99% [100 µM] (active) | -73.6% [100 µM] (active) | -24.5% [100 µM] (active) | 30.6% [100 µM] | -28.8% [100 µM] (active) | 49% [100 µM] | -81% [100 µM] (active) | 61.5% [100 µM] | 53.1% [100 µM] | 67.3% [100 µM] | -30.8% [100 µM] (active) | -19% [100 µM] (active) | -71.4% [100 µM] (active) | 20.5% [100 µM] | 9.4% [100 µM] (active) | 34% [100 µM] | -67.7% [100 µM] (active) | 54.1% [100 µM] |  |
| COc1ccc(C(C(=O)O)c2ccc(OC)cc2)cc1 | 105% | 105% | 128% | 120% | 128% | 103% | 104% | 105% | 110% | 114% | 99.4% | 114% | 72.2% | 113% | 101% | 110% | 116% | 106% | 107% |  |
| CCOC(=O)CCC[P+](c1ccccc1)(c1ccccc1)c1ccccc1 | 90% | 57.9% | 75.4% | 80.9% | 108% | 83.2% | 105% | 89.5% | 27.2% | 87.9% | 102% | 70.2% | 86.8% | 52.6% | 69.5% | 48.5% | 65% | 83% | 83.8% |  |
| C=C(C)[C@@H]1CC[C@]2(c3ncc(C)o3)CC[C@]3(C)[C@H](CC[C@@H]4[C@@](C)(CCC#N)[C@H](C(=C)C)CC[C@]43C)[C@@H]12 | -76.4% [100 µM] (active) | 4.09% [100 µM] (active) | -87.5% [100 µM] (active) | -96.1% [100 µM] (active) | -83.6% [100 µM] (active) | -66.2% [100 µM] (active) | -81.7% [100 µM] (active) | -94.3% [100 µM] (active) | -80.5% [100 µM] (active) | -68.4% [100 µM] (active) | -69.3% [100 µM] (active) | -69.8% [100 µM] (active) |  | -82.4% [100 µM] (active) | -64.1% [100 µM] (active) | -92.1% [100 µM] (active) | -91% [100 µM] (active) | -83.6% [100 µM] (active) | -89.1% [100 µM] (active) | -95% [100 µM] (active) |
| COc1ccc2nc3c(cc2c1)C(=O)CC(C(F)(F)F)C3 (configuration not stated) | 4.31% (active) | 16.7% | 49.6% | 60% | -1.91% (active) | 57.4% | 45.3% | 22.6% | 82% | 8.65% (active) | 37.8% | 10.9% | 7.87% (active) |  | 33% | 31.4% | 39.8% | 43.8% | 61.1% |  |
| O=c1cc(-c2ccccc2)oc2c(O)c(O)ccc12 | 68.4% | 63.9% | 87.2% | 71% | 72.9% | 67.6% | 64.5% | 53.1% | 85.3% | 58.8% | 38% | 77.4% | 73.7% | 43.1% | 67.4% | 53.6% | 72.7% |  | 81% |  |
| CO[C@H]1CC[C@@]2(C)C(=CC[C@H]3[C@@H]4C[C@H](O)C[C@@]4(C)CC[C@@H]32)C1 | 42.1% | 20.7% | 52.1% | 56.2% | 58.5% | 49.2% | 40.8% | 38% | 65.2% | 36.6% | 36.4% | 69% | 32.8% | 38.6% | 68.3% | 30.9% | 42.6% | 48.7% | 68.5% |  |
